Hit rate of the full screen: of about 300,000 compounds, about 37,000 (12%) were called active. The sample holds actives, similar compounds and a random draw of the others, so the mix is not that of the screen. Values without a mark were called inactive. Cut-off read from the data, not from the text of the source: active = max response mostly above about 13% (no sharp cut-off); inactive = mostly below about 14%.

The nature of the experiment: Cycloheximide Counterscreen for Small Molecule Inhibitors of Shiga Toxin. Note: read at 38.3 µM for the half of the compounds with a filed dose; 0% is about no effect. The note with it: cell reporter, cycloheximide protein synthesis inhibition counterscreen; active compounds read high.
Take `O=C(Cc1cc(=O)[nH][nH]1)N/N=C/c1ccccc1[N+](=O)[O-]`: the max response was -3.9%.
The result for `Cc1noc(C)c1CCC(=O)O` reads -2.43%; that for `Cc1cc2[nH]ncc2cc1NC(=S)NC(=O)c1ccccc1`, 16.5% (active).
Turning to `COc1ccc(C(CCN(Cc2ccc(OC)c(OC)c2)C(=O)CCl)c2ccccc2)cc1` (stereo not given), the max response was -1.89%.
The result for `O=C(N/C(=C\c1ccc([N+](=O)[O-])cc1)C(=O)N1CCCCC1)c1ccco1` reads -1.29%; that for `COc1ccc(N(Cc2ccccc2)S(=O)(=O)c2cccc(C(=O)O)c2)cc1`, -3.66%; that for `Cc1ccc(CN2CCC(n3nccc3NC(=O)CCCc3ccccc3)CC2)o1`, 2.06%.
For `Cc1cc(C(=O)Nc2c(C)nn(Cc3ccccc3)c2C)on1` the value was -4.11%.
Take `CCc1ccc(NC(=O)Cn2ncn3c(cc4ccccc43)c2=O)cc1`: the max response was -4.36%.
The result for `CCC(=O)c1cc2c(cc1NC(=O)c1cccs1)OCCO2` reads -4.08%; that for `CC1CC(C)CN(C(=O)CCNC(=O)Cn2cnc3ccccc3c2=O)C1` (stereo not given), -4.79%; that for `COc1ccc(CCNC(=O)CCn2c(=O)c3ccccc3n(CC(=O)NCC3CCCO3)c2=O)cc1OC` (stereo not given), 11%.
For `COc1ccc(CNC(=O)c2cc(=O)c3c(C)cc(C)cc3o2)cc1` the value was 10.1%.
As for `CC1=NN(Cc2ccccc2)C(=O)/C1=C/c1ccc(N(C)C)cc1`, the max response is 3.72%.
The result for `O=C(O)CCCn1c(=O)c2cccn2c2ccc(F)cc21` reads -0.924%; that for `COC(=O)c1[nH]c2ccc(Br)cc2c1NC(=O)Oc1ccccc1`, 47% (active); that for `COc1ccccc1-c1nc(C#N)c(N2CCC(C(N)=O)CC2)o1`, -3.17%.
The result for `CC(=O)c1sc(N/N=C\c2ccc(C)cc2)nc1C` reads 48.9% (active).
For `CCCCN1C(=O)/C(=C2/C=CC=CN2C)SC1=S` the value was 18.7% (active); for `O=C(O)CCCCc1nc2ccccc2s1`, 3.94%.
Consider `COc1cc(/C=N/NC(=O)Cc2ccccc2)cc(OC)c1OC`, for which the max response is -1.38%.
The result for `COC(=O)C1CCN(C(=O)c2ccc3oc(Cc4ccc(Cl)cc4)nc3c2)CC1` reads -2.56%.
Consider `O=c1c2c(nc3nc[nH]n13)CCC2`, for which the max response was -2.72%.
Regarding `CCOc1ccc(CN2CCN(CCCc3ccccc3)C(CCO)C2)cc1` (stereo not given), the max response is -3%.
Take `Cc1ccc(CNC(=O)C(=O)c2cn(CC(=O)N3CCCC3)c3ccccc23)cc1`: the max response was 20.3% (active).
For the compound `Cc1cc(C(=O)COC(=O)c2cccs2)c(C)n1-c1c(C)n(C)n(-c2ccccc2)c1=O`, the max response was 16.4%.
Take `O=c1ccnc(Nc2ccc(Cl)cc2)[nH]1`: the max response was 1.06%.
With `CCOC(=O)C1CCN(S(=O)(=O)c2ccc3c(c2)N(C(C)=O)CCO3)CC1`, the max response was 2.65%.
Turning to `C=CCNC(=S)N1CCN(CCN=Cc2c(C)[nH]n(-c3ccc([N+](=O)[O-])cc3)c2=O)CC1`, the max response was -1.17%.
The result for `COc1cccc(C(=O)N/N=C(\C)c2cccc(NC(=O)c3ccc(F)cc3)c2)c1OC` reads 27.3% (active).

For the origin of these results see PubChem BioAssay AID2314 (National Center for Advancing Translational Sciences (NCATS), 2010).
